± gives the standard deviation.

The test deals with MILI (PIWIL2) piRISC loaded with piRNA #1 (26 nt). In words: pre-steady-state target cleavage rate (min^-1); guide: piRNA #1 5'p-UGAGGUAGUAGGUUGUAUAGUAUCCA; MIWI and MILI are mouse PIWI proteins and EfPiwi is from a freshwater sponge; tags in brackets are library labels; higher = faster piRNA-guided slicing of the target. The following applies: auxiliary factor: 500 nM mouse GTSF1. In outline: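 The pre-steady-state cleavage rate was obtained by Cleave-'n-Seq with a burst-and-steady-state fit. A transcribed, DNA-blocked target RNA library (0.1 nM) was mixed with 1 nM active affinity-purified piRISC carrying one synthetic guide, with or without 500 nM GTSF1 partner protein, in HEPES–potassium acetate buffer at 33 °C for 0–8 or 0–960 min. Uncleaved targets were sequenced and normalised to depth and to weakly complementary targets, with three trials pooled and k3 capped at 0.0001 min^-1.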
On to GGAGACCUAUCUAUUCAAGCUACUACCUCA, for which the “pre-steady-state target cleavage rate” value was 0.196 ± 0.015.
Take GGAGACCUAUGAAUACAACCUACUUCCUCA: the “pre-steady-state target cleavage rate” value was 0.00371 ± 0.0019.
For GGAGACCUAUGAUAGCAACCUACUACCUCA the value was 0.00366 ± 0.0022.
On to GGAGACCUAUGAUAUGUUGCUAGAUCCUCA, for which the “pre-steady-state target cleavage rate” value is below 0.0001.
For GGAGACCAUUCUAUAGAACCUACUACCUCA the value was 0.116 ± 0.015; for GGAGACCUAUGAAUACAACCGACUACCUCA, 0.00328 ± 0.003; for GGAGACCUAACUUUACAACCUACAACCUCA, 0.0823 ± 0.027.
For the sequence GGAGUGGAUACUAUAGAACCUUCUACCUCA, the “pre-steady-state target cleavage rate” value worked out at 0.00415 ± 0.0015.
In the case of GGAGACCUAUGAAUACAACGUACAACCUCA it was 0.00489 ± 0.0026.
In the case of GGAGACCUAUGAUUACAUCCUACUAGCUCA it was 0.00651 ± 0.0025.
Turning to GGAGACCUAUGAUAUCAUCCUACAACCUCA, the “pre-steady-state target cleavage rate” value is 0.00348 ± 0.003.
For GGAGACGUUACUAUACAACCUACUACCUCA, the “pre-steady-state target cleavage rate” value came out at 0.186 ± 0.014.
For GGAGACCUAACUUAUCAACCUACUACCUCA the value was 0.0153 ± 0.0078; for GGAGUGCAUUCUAUACAACCUACUACCUCA, 0.13 ± 0.011; for GGAGACCUUACUAUACAACCUACAUACCUCA, 0.157 ± 0.011.
In the case of “GGAGACCUAUGAUAACAACCUACUACCUCU [g2:g16:cont:t1U]” it was 0.00588 ± 0.0024; in that of GGAGACCUAUGAAUACAACGUACUUCCUCA, 0.00328 ± 0.0027.
Regarding GGAGAGGAUUCUAUACAACCUACAACCUCA, the “pre-steady-state target cleavage rate” value stood at 0.0904 ± 0.012.
GGAGACCUAUGUAAACAACCUACAACCUCA: the “pre-steady-state target cleavage rate” value was 0.0135 ± 0.0041.
As for GGAGACCUUUCUAUACAACCUACAACCUCA, the “pre-steady-state target cleavage rate” value was 0.0806 ± 0.01.
Turning to GGAGACCUAUGAAUACAACCUCACUACCUCA, the “pre-steady-state target cleavage rate” value worked out at 0.00378 ± 0.0031.
Take GGAGACGAUACAAUACAAGCUACUACCUCA: the “pre-steady-state target cleavage rate” value came out at 0.236 ± 0.017.
As to GGAGACCUUACUUUACAACCUUCUACCUCA, the “pre-steady-state target cleavage rate” value was found to be 0.00698 ± 0.0032.
In the case of GGAGACCUAACAAUACAACCUACUACGUCA it was 0.023 ± 0.0089.
For GGAGACCUAUGAUAACAACCUACUAGCCUCA the value was 0.00672 ± 0.0023; for GGAGACGAUACUAUACAAGCUACUUCCUCA, 0.167 ± 0.016.
For GGAGACCUAUCUUACAACCUACUACCUCA the value was 0.0336 ± 0.0082.
For GGAGACCUUACUAUAGAACCUACUACCACA, the “pre-steady-state target cleavage rate” value turned out to be 0.0558 ± 0.012.
In the case of GGAGACCUAUCUAUACAUCCUACUACGUCA it was 0.0773 ± 0.017.
For GGAGACCUUACUAUUGAACCUACUACCUCA, the “pre-steady-state target cleavage rate” value came out at 0.137 ± 0.013.
GGAGACGUUACUAUUCAACCUACUACCUCA: the “pre-steady-state target cleavage rate” value stood at 0.168 ± 0.011.
Regarding GGAGACCUAACUGUACAACCUACUACCUCA, the “pre-steady-state target cleavage rate” value came out at 0.0814 ± 0.024.
As to GGAGACGAUACUAUACAACCUUCUACCACA, the “pre-steady-state target cleavage rate” value came to 0.00864 ± 0.0028.
In the case of GGAGACCUAUGAUAUGUUCCUCCUACCUCA it was below 0.0001; in that of GGAGACCUAUCUAUACAACCUAACUACCUCA, 0.00833 ± 0.0023.
In the case of GGAGUGGAUUCUAUUCAACCUACUACCUCA it was 0.165 ± 0.008; in that of GGAGACCUAUCUUUACAACCUACUUCCUCA, 0.0374 ± 0.0094.
With GGAGACCUUACUUUACAACCUACUUCCUCA, the “pre-steady-state target cleavage rate” value was determined as 0.0347 ± 0.011.
Turning to GGAGACCUAUGAUUACAACCUACUAGCCUCA, the “pre-steady-state target cleavage rate” value is 0.00776 ± 0.0028.
For GGAGACGAUACUAUACAUGGUACUACCUCA the value was 0.00601 ± 0.0019.

These data come from the supplement of paper PMC10338343.
